From PubChem BioAssay (NCATS)
A number with no mark means an inactive call. The call rests on the fitted dose curve; in most records, active means well fitted curve in the direction sought with a large enough effect; inconclusive means small, poorly fitted or top-dose-only effect, or another doubt; inactive means no such curve, though single readings can be large; an effect the other way counts as inactive or inconclusive.

Assay: Cellular Toxicity (caspase-3) MRC-5 (AID 659)
Conditions: MRC-5 cells, luminescence, normalized: DMSO 0%, 10 µM staurosporine 100%; series mostly up to 91.7 µM; caspase-3 activation: at the top concentration
Outline: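 Luminescent Caspase-Glo 3/7 read-out (1 h, room temperature) after a 16 h, 37 °C compound exposure of MRC-5 lung fibroblasts at 1500 cells/well. Concentration-response AC50 from Hill equation; 0% DMSO, 100% 10 uM staurosporine.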

Structure (SMILES) | caspase-3 activation [%]
CCCCCCc1ccc(-c2ccc(C#N)cc2)cc1 | -0.59
Nc1cnn([C@@H]2O[C@H](CO)[C@@H](O)[C@H]2O)c(=O)n1 | 1.37
CCCCCCCCOc1ccc(C(=O)O)cc1 | -2.57
Oc1c(Cl)cc(Cl)c(Cl)c1Cl | -1.57
CC(C)OCC1CO1 (stereo unspecified) | -2.07
C/C(Cl)=C/CCl | 1.73
CCCCNCC | 0.516
O=c1[nH]ncc2ccccc12 | -1.51
c1ccc(COCc2ccccc2)cc1 | -2.74
O=[N+]([O-])c1cccc(I)c1 | 0.131
Nc1ccc2c(c1)C(=O)c1ccccc1C2=O | -8.4
c1ccc2c(c1)ccc1ccccc12 | 2.32
Nc1ccc(N=Nc2ccccc2)c(N)c1 | -7.75
Cc1ccc(C(=O)O)cc1[N+](=O)[O-] | 1.56
COc1ccc([N+](=O)[O-])cc1N | 0.504
OCC(CO)(CBr)CBr | 0.915
Nc1cc(C(=O)O)c(O)c(S(=O)(=O)O)c1 | 1.29
Oc1ccc2c(c1)OCO2 | 3.76
c1ccncc1 | 0.807

Structure (SMILES) | caspase-3 activation [%]
CC(=O)OC1CC(C)OC(C)O1 (stereo unspecified) | -0.689
O=C(OCc1ccccc1)c1ccccc1O | -1.15
C/C=C/C=C/C=O | 0.277
CCN(CC)c1ccc2c(C)cc(=O)oc2c1 | 4.88
c1c[nH]cn1 | -1.59
c1ccc(SCCSc2ccccc2)cc1 | 0.82
O=C(O)/C=C/c1ccc(/C=C/C(=O)O)cc1 | -7.07
CCCCOC(=O)COc1ccc(Cl)cc1Cl | 0.669
CC(=O)OC(C(=O)c1ccccc1)c1ccccc1 (stereo unspecified) | 1.63
CCCCCCN | -0.064
CC(=O)Nc1cccc(C)c1 | -0.057
CCC(Cl)CC(Cl)C(Cl)C(Cl)C(Cl)C(C)Cl (stereo unspecified) | 0.129
COc1ccc(C)cc1N | 0.0106
CCc1ccc(C(c2ccc(CC)cc2)C(Cl)Cl)cc1 | 0.0875
O=[N+]([O-])c1ccccc1Nc1ccccc1 | 2.44
C=CC1CO1 (stereo unspecified) | 1.39
COc1cc(-c2ccc(N=C=O)c(OC)c2)ccc1N=C=O | 3.58
CCOC(=O)C1OC1c1ccccc1 (stereo unspecified) | 1.2
COc1ccc(C(=O)Nc2ccccc2)cc1[N+](=O)[O-] | -0.825

Assay: Cellular Toxicity (caspase-3) Mesangial (AID 660);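 further: combined caspase 3 and 7 activity read by Caspase-Glo luminescence; cells exposed to compound for 16 h before the caspase read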
Conditions: mesangial cells, normalized: DMSO 0%, 100 µM tamoxifen 100%; series mostly up to 91.7 µM; caspase-3 activation: at the top concentration
Outline: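 Seed cells derived from normal human renal glomeruli, incubate 5 h, add compounds across concentrations and incubate 16 h at 37 °C. Caspase 3/7 activation is then quantified by luciferase light, with AC50 derived by Hill modeling.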

Structure (SMILES) | caspase-3 activation [%]
CCCCCCc1ccc(-c2ccc(C#N)cc2)cc1 | -0.414
Nc1cnn([C@@H]2O[C@H](CO)[C@@H](O)[C@H]2O)c(=O)n1 | -0.56
CCCCCCCCOc1ccc(C(=O)O)cc1 | -0.233
Oc1c(Cl)cc(Cl)c(Cl)c1Cl | 0.274
CC(C)OCC1CO1 (stereo unspecified) | 0.473
C/C(Cl)=C/CCl | 0.515
CCCCNCC | -0.762
O=c1[nH]ncc2ccccc12 | 0.0967
c1ccc(COCc2ccccc2)cc1 | 1.14
O=[N+]([O-])c1cccc(I)c1 | 0.495
Nc1ccc2c(c1)C(=O)c1ccccc1C2=O | -4.59
c1ccc2c(c1)ccc1ccccc12 | 0.192
Nc1ccc(N=Nc2ccccc2)c(N)c1 | -4.27
Cc1ccc(C(=O)O)cc1[N+](=O)[O-] | -0.34
COc1ccc([N+](=O)[O-])cc1N | 0.441
OCC(CO)(CBr)CBr | -1.07
Nc1cc(C(=O)O)c(O)c(S(=O)(=O)O)c1 | 0.318
Oc1ccc2c(c1)OCO2 | -0.143
c1ccncc1 | -0.542

Structure (SMILES) | caspase-3 activation [%]
CC(=O)OC1CC(C)OC(C)O1 (stereo unspecified) | -0.136
O=C(OCc1ccccc1)c1ccccc1O | -0.409
C/C=C/C=C/C=O | 9.84
CCN(CC)c1ccc2c(C)cc(=O)oc2c1 | 0.715
c1c[nH]cn1 | -0.19
c1ccc(SCCSc2ccccc2)cc1 | -1.42
O=C(O)/C=C/c1ccc(/C=C/C(=O)O)cc1 | -4.23
CCCCOC(=O)COc1ccc(Cl)cc1Cl | -0.614
CC(=O)OC(C(=O)c1ccccc1)c1ccccc1 (stereo unspecified) | -0.848
CCCCCCN | 0.0226
CC(=O)Nc1cccc(C)c1 | 0.537
CCC(Cl)CC(Cl)C(Cl)C(Cl)C(Cl)C(C)Cl (stereo unspecified) | 0.704
COc1ccc(C)cc1N | -0.595
CCc1ccc(C(c2ccc(CC)cc2)C(Cl)Cl)cc1 | 1.48
O=[N+]([O-])c1ccccc1Nc1ccccc1 | -0.0404
C=CC1CO1 (stereo unspecified) | -0.99
COc1cc(-c2ccc(N=C=O)c(OC)c2)ccc1N=C=O | -0.451
CCOC(=O)C1OC1c1ccccc1 (stereo unspecified) | -0.693
COc1ccc(C(=O)Nc2ccccc2)cc1[N+](=O)[O-] | -2.21
